The structures appear in SMILES notation.

Consider eleven compounds from ChEMBL document CHEMBL2218924, “A broad activity screen in support of a chemogenomic map for kinase signalling research and drug discovery” (Biochem J, 2013).

Test [1] concerns the target T1, Casein kinase II (Homo sapiens) (UniProt P67870+P68400+P19784). The note with it: at 1 µM.
Test [2] concerns the target T1, Casein kinase II (Homo sapiens). The note with it: at 10 µM.
Test [3] has as its target Casein kinase II subunit alpha' (Homo sapiens) (UniProt P19784). The note with it: at 1 µM.
Test [4] has the same target. The note with it: at 10 µM.
Test [5] has as its target Dual specificity protein kinase CLK2 (Homo sapiens) (UniProt P49760). The note with it: at 1 µM.
The target is the same in test [6]. The note with it: at 10 µM.
The target in test [7] is Dual specificity protein kinase CLK3 (Homo sapiens) (UniProt P49761). To be noted: at 1 µM.
Test [8] has the same target. The note with it: at 10 µM.
For test [9], the target named is Tyrosine-protein kinase CSK (Homo sapiens) (UniProt P41240). The note with it: at 1 µM.
The target is the same in test [10]. The note with it: at 10 µM.
Test [11] addresses Calcium/calmodulin-dependent protein kinase type 1 (Homo sapiens) (UniProt Q14012). The note with it: at 1 µM.
The target is the same in test [12]. The note with it: at 10 µM.
The target in test [13] is Calcium/calmodulin-dependent protein kinase type II subunit beta (Homo sapiens) (UniProt Q13554). To be noted: at 1 µM.
The target is the same in test [14]. To be noted: at 10 µM.
In test [15] the target is Calcium/calmodulin-dependent protein kinase type II subunit gamma (Homo sapiens) (UniProt Q13555). To be noted: at 1 µM.
For test [16] the target is unchanged. The note with it: at 10 µM.
The target of test [17] is Calcium/calmodulin-dependent protein kinase type II subunit delta (Homo sapiens) (UniProt Q13557). The note with it: at 1 µM.
For test [18] the target is unchanged. To be noted: at 10 µM.
Test [19] deals with T2, Calcium/calmodulin-dependent protein kinase type IV (Homo sapiens) (UniProt Q16566).
T2 sequence (whole entry): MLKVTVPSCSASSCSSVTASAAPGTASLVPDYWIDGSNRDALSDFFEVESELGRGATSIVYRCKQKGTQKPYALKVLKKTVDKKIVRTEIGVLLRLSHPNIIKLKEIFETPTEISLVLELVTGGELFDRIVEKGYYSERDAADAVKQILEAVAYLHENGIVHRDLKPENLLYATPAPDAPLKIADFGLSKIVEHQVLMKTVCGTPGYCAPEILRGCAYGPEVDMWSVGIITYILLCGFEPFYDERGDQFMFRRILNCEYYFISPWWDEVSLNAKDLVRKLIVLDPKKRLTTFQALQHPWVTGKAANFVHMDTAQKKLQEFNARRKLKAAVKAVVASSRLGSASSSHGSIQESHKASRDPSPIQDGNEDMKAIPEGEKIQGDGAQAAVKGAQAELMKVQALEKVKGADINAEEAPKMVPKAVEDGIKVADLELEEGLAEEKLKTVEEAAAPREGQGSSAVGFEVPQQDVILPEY
To be noted: at 1 µM.

Test [20] deals with T2, Calcium/calmodulin-dependent protein kinase type IV (Homo sapiens). The note with it: at 10 µM.

T1 sequence (P19784 whole entry, looked up): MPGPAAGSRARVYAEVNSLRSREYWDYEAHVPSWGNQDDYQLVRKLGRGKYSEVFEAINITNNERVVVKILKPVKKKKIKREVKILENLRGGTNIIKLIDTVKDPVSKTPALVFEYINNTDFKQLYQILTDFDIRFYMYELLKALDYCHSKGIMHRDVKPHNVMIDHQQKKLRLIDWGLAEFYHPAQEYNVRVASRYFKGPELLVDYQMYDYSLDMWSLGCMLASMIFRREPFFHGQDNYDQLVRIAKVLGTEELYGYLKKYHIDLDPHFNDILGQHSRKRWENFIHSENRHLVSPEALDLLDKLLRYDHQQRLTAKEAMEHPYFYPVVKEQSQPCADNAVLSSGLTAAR
T1 sequence (P67870 whole entry, looked up): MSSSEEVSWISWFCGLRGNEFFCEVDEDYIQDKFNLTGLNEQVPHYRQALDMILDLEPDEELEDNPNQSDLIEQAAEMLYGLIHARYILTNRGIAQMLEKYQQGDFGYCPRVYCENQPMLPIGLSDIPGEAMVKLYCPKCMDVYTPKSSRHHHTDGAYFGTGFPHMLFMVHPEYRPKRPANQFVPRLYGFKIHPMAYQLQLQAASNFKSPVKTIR
T1 sequence (P68400 whole entry, looked up): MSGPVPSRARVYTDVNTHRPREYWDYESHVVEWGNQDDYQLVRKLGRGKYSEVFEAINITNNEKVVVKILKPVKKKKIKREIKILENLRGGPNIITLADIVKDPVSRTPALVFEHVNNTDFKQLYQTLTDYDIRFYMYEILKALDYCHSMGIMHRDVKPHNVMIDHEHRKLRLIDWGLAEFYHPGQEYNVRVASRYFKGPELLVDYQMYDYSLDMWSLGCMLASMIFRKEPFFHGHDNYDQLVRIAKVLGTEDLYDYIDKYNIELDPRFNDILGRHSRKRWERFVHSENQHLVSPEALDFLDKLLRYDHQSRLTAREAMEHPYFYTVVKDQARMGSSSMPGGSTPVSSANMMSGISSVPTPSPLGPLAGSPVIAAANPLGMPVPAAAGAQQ
Sequence of Casein kinase II subunit alpha' (Homo sapiens) (P19784 whole entry, looked up): as the sequence (P19784 whole entry, looked up) above
Sequence of Calcium/calmodulin-dependent protein kinase type II subunit beta (Homo sapiens) (Q13554 whole entry): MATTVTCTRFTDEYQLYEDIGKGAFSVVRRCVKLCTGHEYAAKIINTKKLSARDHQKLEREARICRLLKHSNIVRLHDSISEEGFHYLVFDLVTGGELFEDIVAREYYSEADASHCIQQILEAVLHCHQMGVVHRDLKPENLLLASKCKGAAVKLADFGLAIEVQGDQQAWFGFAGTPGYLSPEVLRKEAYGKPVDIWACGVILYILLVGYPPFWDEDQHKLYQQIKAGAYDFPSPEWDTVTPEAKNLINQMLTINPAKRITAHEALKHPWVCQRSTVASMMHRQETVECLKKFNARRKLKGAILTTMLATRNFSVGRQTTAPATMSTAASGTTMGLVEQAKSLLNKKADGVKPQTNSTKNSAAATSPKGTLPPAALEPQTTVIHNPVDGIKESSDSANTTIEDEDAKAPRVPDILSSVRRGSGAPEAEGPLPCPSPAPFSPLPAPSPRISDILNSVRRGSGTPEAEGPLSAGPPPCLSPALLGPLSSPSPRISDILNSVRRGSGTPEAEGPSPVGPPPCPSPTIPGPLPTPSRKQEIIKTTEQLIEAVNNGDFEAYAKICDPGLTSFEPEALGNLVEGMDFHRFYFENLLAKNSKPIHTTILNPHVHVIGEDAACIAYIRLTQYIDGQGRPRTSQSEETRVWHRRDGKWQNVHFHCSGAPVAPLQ
Sequence of Calcium/calmodulin-dependent protein kinase type II subunit gamma (Homo sapiens) (Q13555 whole entry): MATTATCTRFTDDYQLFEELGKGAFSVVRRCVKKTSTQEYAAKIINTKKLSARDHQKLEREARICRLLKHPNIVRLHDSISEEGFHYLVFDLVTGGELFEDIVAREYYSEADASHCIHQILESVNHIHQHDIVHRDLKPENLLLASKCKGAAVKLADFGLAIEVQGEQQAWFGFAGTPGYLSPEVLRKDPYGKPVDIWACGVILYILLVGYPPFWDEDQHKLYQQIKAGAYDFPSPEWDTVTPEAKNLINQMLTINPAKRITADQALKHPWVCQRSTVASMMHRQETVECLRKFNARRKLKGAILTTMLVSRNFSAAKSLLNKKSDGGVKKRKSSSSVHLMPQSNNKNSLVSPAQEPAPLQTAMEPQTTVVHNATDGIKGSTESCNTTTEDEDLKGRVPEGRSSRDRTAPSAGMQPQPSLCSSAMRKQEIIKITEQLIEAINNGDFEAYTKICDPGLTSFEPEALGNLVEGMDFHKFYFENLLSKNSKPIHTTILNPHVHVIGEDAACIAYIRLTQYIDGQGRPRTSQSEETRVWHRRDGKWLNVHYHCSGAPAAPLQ
Sequence of Dual specificity protein kinase CLK3 (Homo sapiens) (P49761 whole entry, looked up): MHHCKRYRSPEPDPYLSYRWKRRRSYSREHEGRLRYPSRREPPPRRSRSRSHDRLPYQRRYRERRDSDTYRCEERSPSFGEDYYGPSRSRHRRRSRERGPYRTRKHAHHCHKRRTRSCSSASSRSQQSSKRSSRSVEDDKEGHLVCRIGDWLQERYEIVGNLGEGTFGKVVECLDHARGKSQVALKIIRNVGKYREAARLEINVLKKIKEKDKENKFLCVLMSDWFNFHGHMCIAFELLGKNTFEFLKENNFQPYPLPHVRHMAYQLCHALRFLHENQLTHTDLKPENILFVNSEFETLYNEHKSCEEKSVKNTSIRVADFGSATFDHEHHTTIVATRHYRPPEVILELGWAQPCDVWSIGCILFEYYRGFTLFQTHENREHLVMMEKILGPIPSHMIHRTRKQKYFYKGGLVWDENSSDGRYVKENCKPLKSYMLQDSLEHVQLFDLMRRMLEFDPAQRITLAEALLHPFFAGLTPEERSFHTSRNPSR
Sequence of Tyrosine-protein kinase CSK (Homo sapiens) (P41240 2-450 limits assumed): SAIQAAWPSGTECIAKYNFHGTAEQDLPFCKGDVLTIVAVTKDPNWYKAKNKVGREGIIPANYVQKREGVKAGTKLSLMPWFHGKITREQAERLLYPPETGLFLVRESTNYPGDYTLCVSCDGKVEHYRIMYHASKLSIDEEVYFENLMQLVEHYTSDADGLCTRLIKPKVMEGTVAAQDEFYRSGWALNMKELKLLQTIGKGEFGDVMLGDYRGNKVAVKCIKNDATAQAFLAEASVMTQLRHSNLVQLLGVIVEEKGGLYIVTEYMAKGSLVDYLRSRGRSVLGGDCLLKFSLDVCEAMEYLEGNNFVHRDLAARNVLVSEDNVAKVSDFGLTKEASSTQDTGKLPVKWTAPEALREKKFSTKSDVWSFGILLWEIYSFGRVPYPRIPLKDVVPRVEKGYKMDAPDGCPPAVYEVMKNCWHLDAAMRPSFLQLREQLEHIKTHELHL
Sequence of Calcium/calmodulin-dependent protein kinase type II subunit delta (Homo sapiens) (Q13557 whole entry): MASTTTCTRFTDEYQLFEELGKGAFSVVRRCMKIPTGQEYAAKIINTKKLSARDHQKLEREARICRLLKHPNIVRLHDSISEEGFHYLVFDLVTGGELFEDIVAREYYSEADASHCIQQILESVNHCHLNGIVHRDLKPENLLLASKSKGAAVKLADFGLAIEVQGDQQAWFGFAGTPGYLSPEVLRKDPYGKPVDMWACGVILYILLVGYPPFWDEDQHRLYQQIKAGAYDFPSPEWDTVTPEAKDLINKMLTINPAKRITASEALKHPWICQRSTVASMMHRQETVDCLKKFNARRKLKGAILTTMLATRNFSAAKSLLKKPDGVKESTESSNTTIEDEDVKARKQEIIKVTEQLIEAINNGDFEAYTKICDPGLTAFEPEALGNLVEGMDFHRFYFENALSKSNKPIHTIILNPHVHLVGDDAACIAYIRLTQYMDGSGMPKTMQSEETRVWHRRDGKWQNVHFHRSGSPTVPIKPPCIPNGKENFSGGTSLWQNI
Sequence of Dual specificity protein kinase CLK2 (Homo sapiens) (P49760 whole entry, looked up): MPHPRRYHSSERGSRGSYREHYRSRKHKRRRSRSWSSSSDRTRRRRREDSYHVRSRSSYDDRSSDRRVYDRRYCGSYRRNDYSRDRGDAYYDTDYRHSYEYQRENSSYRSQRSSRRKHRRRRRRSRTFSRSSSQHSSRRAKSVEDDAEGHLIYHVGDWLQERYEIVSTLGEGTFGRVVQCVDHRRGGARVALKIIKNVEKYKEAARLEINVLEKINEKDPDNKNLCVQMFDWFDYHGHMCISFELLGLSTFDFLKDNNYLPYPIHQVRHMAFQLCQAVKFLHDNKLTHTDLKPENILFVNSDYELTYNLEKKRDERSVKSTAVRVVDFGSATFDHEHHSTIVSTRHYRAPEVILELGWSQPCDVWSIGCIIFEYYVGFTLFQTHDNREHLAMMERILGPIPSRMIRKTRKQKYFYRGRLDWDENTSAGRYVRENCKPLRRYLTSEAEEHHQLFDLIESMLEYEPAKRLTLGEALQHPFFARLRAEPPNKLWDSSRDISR
Sequence of Calcium/calmodulin-dependent protein kinase type 1 (Homo sapiens) (Q14012 whole entry, looked up): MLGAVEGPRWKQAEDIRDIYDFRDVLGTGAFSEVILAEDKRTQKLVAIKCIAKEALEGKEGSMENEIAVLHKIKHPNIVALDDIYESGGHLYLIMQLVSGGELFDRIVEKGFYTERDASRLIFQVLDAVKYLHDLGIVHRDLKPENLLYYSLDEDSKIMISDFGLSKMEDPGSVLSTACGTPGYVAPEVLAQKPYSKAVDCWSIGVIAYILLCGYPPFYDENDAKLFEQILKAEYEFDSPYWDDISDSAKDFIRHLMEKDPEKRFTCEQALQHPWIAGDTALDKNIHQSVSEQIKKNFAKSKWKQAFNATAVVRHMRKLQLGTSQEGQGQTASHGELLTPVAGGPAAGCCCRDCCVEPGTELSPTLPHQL

For `O=C(O)c1ccc2c3c1cccc3c(=O)n1c3ccccc3nc21`, the residual activity in [1] is 22%; in [2], -4%; in test [3], 18%; in [4] it was 4%; in test [5], 77%; in test [6], 27%. Further, the residual activity was found to be 77% in test [7]; 32% in test [8]; 102% in test [9]; 88% in test [10]; 108% in test [11]; 117% in [12]. The residual activity was determined as 88% in test [13]; 51% in test [14]; 88% in test [15]; 31% in test [16]; 80% in test [17]; 31% in [18]. Besides, the residual activity in test [19] worked out at 94%; in test [20] it was 21%.

As to `Cc1cncc2cccc(S(=O)(=O)N3CCCN(C(=O)CN)C[C@H]3C)c12`, the residual activity turned out to be 128% in test [3]; 98% in [4]; 76% in test [7]; 98% in [8]; 97% in test [11]; 63% in [12]. The residual activity in [13] amounted to 76%; in [14], 49%; in test [15], 95%; in test [16], 64%; in test [17], 98%; in test [18] it was 60%. Also, the residual activity in test [19] is 91%; in test [20], 22%.

Take `CO[C@H]1[C@@H](OC)C[C@H](C)[C@@H](OC)C2=CC(=O)C=C(NC(=O)/C(C)=C/C=C/[C@H](OC)[C@@H](OC(N)=O)/C(C)=C/[C@@H]1C)C2=O`: the residual activity is 88% in test [1]; 111% in test [2]; 99% in test [3]; 99% in test [4]; 100% in test [5]; 110% in [6]. Moreover, the residual activity was found to be 88% in test [7]; 89% in test [8]; 108% in test [9]; 118% in test [10]; 115% in test [11]; 88% in [12]. The residual activity was 97% in test [13]; 93% in [14]; 107% in test [15]; 100% in test [16]; 102% in test [17]; 110% in [18]. Moreover, the residual activity stood at 89% in [19] and 81% in [20].

For the compound `CC#CC(=O)Nc1cc2c(Nc3ccc(F)c(Cl)c3)ncnc2cn1`, the residual activity amounted to 78% in [1]; 114% in test [2]; 120% in [3]; 86% in test [4]; 103% in test [5]; 88% in [6]. The residual activity was found to be 83% in test [7]; 125% in test [8]; 103% in [9]; 99% in [10]; 98% in test [11]; 80% in test [12]. The residual activity in [13] was 91%; in test [14] it was 84%; in test [15], 108%; in test [16], 93%; in test [17], 107%; in test [18], 97%. For the same compound, the residual activity in [19] stood at 121%; in test [20], 87%.

As for `CCC(=O)Nc1ccc2ncnc(Nc3cccc(Br)c3)c2c1`, the residual activity worked out at 107% in test [1]; 101% in test [2]; 125% in [3]; 90% in test [4]; 125% in test [5]; 105% in test [6]. Besides, the residual activity in test [7] was 76%; in [8] it was 142%; in test [9], 104%; in test [10] it was 93%; in test [11] it was 96%; in [12], 98%. Further, the residual activity was 90% in test [13]; 80% in [14]; 100% in test [15]; 74% in test [16]; 109% in test [17]; 79% in test [18]. Also, the values for the residual activity in [19] and in [20] were 123% and 73%, respectively.

Regarding `Oc1c2ccccc2c2c3c(cccc13)N=N2`, the residual activity in [1] was found to be 60%; in test [2] it was 19%; in test [3] it was 59%; in test [4] it was 18%; in test [5] it was 36%; in test [6] it was 21%. The residual activity in test [7] was determined as 72%; in test [8], 34%; in [9] it was 105%; in test [10], 93%; in [11], 77%; in test [12] it was 32%. In addition, the residual activity came to 37% in test [15]; 8% in test [16]; 43% in test [17]; 8% in [18]; 73% in [19]; 24% in test [20].

As to `Cc1nc(-c2ccccc2)c(-c2ccncc2)o1`, the residual activity worked out at 103% in [1]; 98% in test [2]; 102% in [3]; 92% in test [4]; 114% in test [5]; 96% in test [6]. Further, the residual activity in test [7] was 82%; in [8] it was 84%; in [9], 108%; in test [10] it was 104%; in [11], 104%; in test [12], 89%. The residual activity was determined as 97% in [13]; 86% in test [14]; 97% in [15]; 83% in test [16]; 104% in test [17]; 81% in test [18]. For the same compound, the residual activity in test [19] was 108%; in test [20], 112%.

Consider `Cc1ccc(S(=O)(=O)/C=C/C#N)cc1`, for which the residual activity in [1] was found to be 116%; in [2], 98%; in [3], 114%; in [4] it was 103%; in test [5], 110%; in [6] it was 112%. Besides, the residual activity in [7] was 96%; in [8], 96%; in test [9], 116%; in test [10], 105%; in test [11] it was 95%; in test [12] it was 77%. The residual activity in test [13] was 101%; in test [14], 88%; in [15] it was 103%; in test [16], 94%; in [17], 104%; in [18], 107%. Besides, the figures for the residual activity in test [19] and in test [20] were 108% and 86%, respectively.

Regarding `COc1cc2ncc(-c3ccccc3)nc2cc1OC`, the residual activity is 92% in test [7]; 81% in [8]; 94% in [10]; 100% in test [13]; 82% in [14]; 78% in [16]. In addition, the residual activity in test [18] was found to be 80%; in test [20], 60%.

As for `Nc1cccc(-c2cc3c(Oc4cccc(O)c4)ncnc3[nH]2)c1`, the residual activity was 101% in test [1]; 105% in test [2]; 93% in test [5]; 50% in test [6]; 75% in test [7]; 63% in [8]. Besides, the residual activity in test [9] turned out to be 79%; in test [10], 21%; in test [11], 88%; in test [12], 66%; in test [13], 75%; in [14], 23%. In addition, the residual activity in test [15] stood at 40%; in [16] it was 10%; in test [17], 42%; in [18], 10%.

In the case of `COc1cc2ncnc(Nc3ccc(NC(=O)c4ccccc4)cc3)c2cc1OC`, the residual activity in [1] came to 98%; in test [2] it was 111%; in [3], 110%; in test [4] it was 107%; in [5], 107%; in test [6] it was 82%. Also, the residual activity in test [7] came out at 83%; in test [8], 39%; in [10] it was 92%; in test [11], 99%; in test [12], 41%; in test [13], 102%. In addition, the residual activity in test [14] was found to be 94%; in test [17], 108%; in test [18], 91%; in test [20], 95%.

One may read the residual activity as the signal under treatment as a percentage of the control signal.
